Screening data (PubChem)
OvCa metastasis = Primary qHTS assay for Inhibitors of ovarian cancer metastasis using an organotypic tumor microenvironment (TME) model. SKOV3ip1-GFP adhesion/invasion on 3D omental model, fluorescence. Potency, µM (titrated, usually from 45.8 µM), inactives show at the top dose activity change, negative = inhibition, usual class: inhibitors. hit rate 0.1% among 46,000. AID 1963576, 2024;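 note: potency is the fitted concentration of half-maximal effect; plate controls were DMSO wells for no effect and tomatine positive control wells for full effect; nearly all actives have a fitted effect of over 65% in size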
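Primary human omental fibroblast/mesothelial 3D culture pre-formed 48 h. SKOV3ip1-GFP cells added with compounds (0.36-46 umol/L), incubated 2 h RT/16 h 37 C, fixed; GFP cells quantified at 488/509 nm.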
p53null 39C tox = qHTS Screen for Compounds that Selectively Target Cancer Cells with p53 Mutations: Cytotoxicity of p53 Null Cells at the Nonpermissive Temperature; hit rate 0.97% among 55,000; Potency, µM (doses to about 46.1 µM), without a hit: at the highest dose activity, negative = cell killing, most hits filed as cytotoxic; AID 904, 2007; H1299 p53-null (neo) cells, 39C, ATPlite viability, 24 h;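 note: potency is the fitted concentration of half-maximal effect; 0% = DMSO only and -100% = full killing by 100 µM tamoxifen; nearly all actives have a fitted effect of over 50% in size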
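Following overnight plating at 37C (600 cells/well), H1299-neo or H1299-p53A138V cells are dosed up to 46 uM. Incubation lasts 24 hr at 39C before ATP detection.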
PMP22 txn = Cell-based coincidence reporter assay to measure PMP22 gene transcription in S16 Pmp22-F2sN cells - Primary screen; S16 Pmp22-F2sN Schwann cells, FLuc/NLuc coincidence luminescence, 24 h; Potency, µM (series often up to 57.5 µM), for the others: at the top dose activity change, negative = inhibition, actives largely listed as inhibitors; hit rate 2% among 43,000; active = clear falling dose curves in both reporters; inconclusive = both reporters move, but less clearly or upward; inactive = either reporter flat; the % is the NLuc reporter signal; note: potency is the fitted concentration of half-maximal effect; % is set by controls: 0 for no effect and ±100 for the full control effect
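S16(c9) Schwann cells with FLuc/NLuc coincidence reporter in the Pmp22 3' UTR; compounds pin-transferred, 24 h at 37C. Dual-luciferase read: FLuc first, then NLuc after Stop&Glo, each 10 min at room temperature.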
p53null 32C tox = qHTS Screen for Compounds that Selectively Target Cancer Cells with p53 Mutations: Cytotoxicity of p53 Null Cells at the Permissive Temperature | Potency, µM (top dose mostly 46.1 µM), for inactives: top-dose activity change, negative = cytotoxicity, hits mostly cytotoxic | H1299-neo p53 null cells, ATP luminescence, 24 h, 32C | hit rate 0.62% among 55,000 | AID 903, 2007;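 note: potency is the fitted concentration of half-maximal effect; 0% = DMSO only and -100% = full killing by 100 µM tamoxifen; nearly all actives have a fitted effect of over 55% in size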
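We seeded p53-null H1299-neo cells, incubated them overnight at 37C, and added compounds across a range up to 46 uM. After 24 hours at 32C, ATP reagent was applied for 20 min at room temperature and luminescence recorded.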
S16 viability = Cell viability qHTS assay in S16 Pmp22-F2sN cells; Potency, µM (doses to about 57.5 µM), without a hit: at the top dose activity change, negative = cytotoxicity, usual class: cytotoxic; S16 Pmp22-F2sN Schwann cells viability, CellTiter-Glo, 24 h; AID 1508642, 2021; hit rate 0.48% among 43,000; note: potency is the fitted concentration of half-maximal effect; % is set by controls: 0 for no effect and ±100 for the full control effect; nearly all actives have a fitted effect of over 65% in size
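S16 Pmp22-F2sN Schwann cells (500-1,000/well) in phenol-red-free DMEM with 10% FBS received 23 nL compound by pin tool for 24 h at 37 °C. Viability was then read as CellTiter-Glo luminescence after 15 min at room temperature.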
pS6 MEF inh = Acumen qHTS Assay for Inhibitors of the mTORC1 Signaling Pathway in MEF (Tsc2-/-, p53-/-) Cells: Sytravon. Tsc2-/- p53-/- MEF, phospho-rpS6 immunofluorescence/PI, 24 h. Potency, µM (highest dose often 38.3 µM), for inactives: at the top dose activity change, negative = inhibition, actives largely listed as inhibitors. hit rate 0.78% among 44,000. AID 493208, 2011;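 note: potency is the fitted concentration of half-maximal effect; plate controls were DMSO for no effect and rapamycin for full effect; nearly all actives have a fitted effect of over 50% in size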
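Tsc2-/-, p53-/- MEFs (empty-vector stable line) in DMEM + 10% FBS were treated with compounds 24 h at 37 degree Celsius, fixed, and immunostained for phospho-rpS6 (Alexa-488) with propidium iodide counterstain. Laser-scanning cytometry gave % positive cells, normalized against 7.5 nM rapamycin and DMSO.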
NLuc saturating = Biochemical NLuc saturation counterscreen for small molecule modulators of PMP22 gene expression - Nano-Glo assay | Secreted NLuc enzyme (filtered S16 cell medium), Nano-Glo luminescence | AID 1508638, 2021 | Potency, µM (doses to about 57.5 µM), without a hit: top-dose activity change, negative = inhibition, most hits filed as inhibitors | hit rate 4% among 690 | shares compounds with PMP22 txn; note: potency is the fitted concentration of half-maximal effect; % is set by controls: 0 for no effect and ±100 for the full control effect
NLuc Km ctr = Biochemical coelenterazine-based NLuc counterscreen for small molecule modulators of PMP22 gene expression - Km assay; AID 1508639, 2021; hit rate 5% among 690; Potency, µM (titrated, usually from 57.5 µM), without a hit: at the highest dose activity change, negative = inhibition, hits mostly inhibitors; secreted NLuc enzyme, coelenterazine luminescence, Km conditions; shares compounds with PMP22 txn; note: potency is the fitted concentration of half-maximal effect; % is set by controls: 0 for no effect and ±100 for the full control effect
FLuc counter = Biochemical FLuc counterscreen for small molecule modulators of PMP22 gene expression; AID 1508640, 2021; Potency, µM (doses to about 57.5 µM), without a hit: at the top dose activity, negative = inhibition, hits mostly inhibitors; purified P. pyralis FLuc, luminescence, 10 min; 690 tested, under 10 active; shares compounds with PMP22 txn; note: % of control where 0% means no effect
Target sequence (P08659 whole entry, looked up): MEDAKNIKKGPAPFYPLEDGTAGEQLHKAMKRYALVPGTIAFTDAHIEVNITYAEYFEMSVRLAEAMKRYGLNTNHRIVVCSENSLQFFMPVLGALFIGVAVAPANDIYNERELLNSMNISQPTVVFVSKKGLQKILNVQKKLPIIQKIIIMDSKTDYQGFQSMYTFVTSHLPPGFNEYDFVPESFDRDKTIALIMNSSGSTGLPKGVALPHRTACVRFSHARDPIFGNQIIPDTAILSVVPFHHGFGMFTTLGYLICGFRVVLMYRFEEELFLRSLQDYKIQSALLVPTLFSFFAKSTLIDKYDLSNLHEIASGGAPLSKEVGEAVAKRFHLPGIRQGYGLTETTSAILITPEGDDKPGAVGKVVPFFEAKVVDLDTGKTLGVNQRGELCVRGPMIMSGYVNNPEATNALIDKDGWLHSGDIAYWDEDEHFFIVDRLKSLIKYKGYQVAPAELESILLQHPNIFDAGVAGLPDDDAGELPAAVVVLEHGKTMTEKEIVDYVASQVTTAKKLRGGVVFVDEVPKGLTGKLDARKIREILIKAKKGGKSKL
S16 viab conf = Cell viability qHTS assay in S16 Pmp22-F2sN cells - Confirmatory screen. hit rate 7% among 690. Potency, µM (titrated, usually from 57.5 µM), inactives show at the top dose activity change, negative = viability loss, actives largely listed as cytotoxic. S16 Schwann cells viability, CellTiter-Glo ATP luminescence, 24 h. shares compounds with PMP22 txn. AID 1508641, 2021; note: potency is the fitted concentration of half-maximal effect; % is set by controls: 0 for no effect and ±100 for the full control effect
PMP22 txn conf = Cell-based coincidence reporter assay to measure PMP22 gene transcription in S16 Pmp22-F2sN cells - Confirmatory screen | shares compounds with PMP22 txn | hit rate 22% among 690 | S16 Schwann cells Pmp22-F2sN, dual luciferase, 24 h | Potency, µM (highest dose often 57.5 µM), without a hit: at the top dose activity change, negative = inhibition, actives largely listed as inhibitors; active = clear falling dose curves in both reporters; inconclusive = both reporters move, but less clearly or upward; inactive = either reporter flat; the % is the FLuc reporter signal; note: potency is the fitted concentration of half-maximal effect
* marks the source's active call; other numbers are inactive results; i = inactive; ? = inconclusive; nt = no result shown; [ ] = remark or other dose. This is a sample that favours compounds with a hit; in the whole collection about 3.1% have one here. Unless noted, calls come from the whole dose curve; as a rule, active = well fitted curve in the direction sought with a large enough effect; inconclusive = small, poorly fitted or top-dose-only effect, or another doubt; inactive = no such curve, though single readings can be large; an effect the other way counts as inactive or inconclusive.

SMILES | OvCa metastasis | p53null 39C tox | PMP22 txn | p53null 32C tox | S16 viability | pS6 MEF inh | NLuc saturating | NLuc Km ctr | FLuc counter | S16 viab conf | PMP22 txn conf
CN(C1CCCCC1)S(=O)(=O)c1ccc2c(c1)c(=O)c(C(=O)NCc1ccc(Cl)cc1)cn2C | -6.9% | -8.4% | ? | 0.6% | -1.2% | 0.2% | -1.3% | 7.4% | 7.1% | -11.1% | -31.1%
COc1cccc(C2=CC(c3ccccc3F)n3ncc(C(=O)Nc4ccc(C)cc4)c3N2)c1 (configuration not stated) | 1.6% | 20.8% | ? | 41.4% | ? | -16.3% | nt | nt | nt | nt | nt
COCCCNC(=O)CSc1c2c(nc3ccc(Cl)cc13)CCCC2 | i | 82.0% | ? | 24.2% | ? | ? | nt | nt | nt | nt | nt
COc1cccc(-c2cc(C(=O)Nc3cc(OC)c(OC)c(OC)c3)on2)c1 | ? | -7.6% | 3.92µM* | 2.1% | ? | -1.1% | ? | 10.9µM* | -13.4% | -5.9% | 18.3µM*
Cc1cccc(CCNc2ncnc3onc(-c4ccc(Cl)cc4)c23)c1 | i | 16.4% | 18.9µM* | 15.9% | -18.8% | 1.4% | -0.5% | -1.3% | -5.6% | ? | ?
CC[C@H]1OC(=O)[C@H](C)[C@@H](O[C@H]2C[C@@](C)(OC)[C@@H](O)[C@H](C)O2)[C@H](C)[C@@H](O[C@@H]2O[C@H](C)C[C@H](N(C)C)[C@H]2O)[C@](C)(O)C[C@H](C)C(=NOCOCCOC)[C@H](C)[C@@H](O)[C@]1(C)O | -15.5% | nt | nt | nt | nt | nt | nt | nt | nt | nt | nt
CCOCCCNC(=O)NC(C)c1c(-n2cccc2)sc2c1CCN(CC)C2 (configuration not stated) | -2.7% | 11.7% | 16.3µM* | 3.3% | 0.9% | 0.5% | -5.6% | 0.2% | 7.4% | -20.6% | 14.2%
CN(C)c1ccc(CNC(=O)CCCn2ccc3cc(S(=O)(=O)N4CCCC4)ccc32)cc1 | -6.1% | 2.6% | ? | -2.6% | ? | -9.3% | nt | nt | nt | nt | nt
Cc1nn(-c2ccccc2)c2c1N(CCCC(=O)NCc1ccccc1)C(=O)CS2 | i | 0.3% | ? | 7.8% | ? | -3.9% | nt | nt | nt | nt | nt
COc1ccccc1-c1cccc(-c2c(O)c3cc(C#N)c(Cl)cc3[nH]c2=O)c1 | 5.8%[92.2 µM] | nt | nt | nt | nt | nt | nt | nt | nt | nt | nt
